{
  "source": "paper PMC7862700",
  "about": "“An all-to-all approach to the identification of sequence-specific readers for epigenetic DNA modifications on cytosine”",
  "assay_in_all_cases": "DAPPL (digital affinity profiling via proximity ligation, sequencing); 10 mM Tris-HCl pH 7.5, 50 mM NaCl, 1 mM DTT, 4% glycerol, room temperature, 30 min; GST-TFs on glutathione beads, 16-mer random dsDNA library, 0.1% formaldehyde crosslink after washing; high values mean tight binding",
  "conditions_in_all_cases": "protein: recombinant; tags: N-terminal GST; dsDNA, one strand shown",
  "key": {"[1]": {"target": "T1, FLI1 (Homo sapiens, UniProt Q01543 1-452)", "T1 sequence": "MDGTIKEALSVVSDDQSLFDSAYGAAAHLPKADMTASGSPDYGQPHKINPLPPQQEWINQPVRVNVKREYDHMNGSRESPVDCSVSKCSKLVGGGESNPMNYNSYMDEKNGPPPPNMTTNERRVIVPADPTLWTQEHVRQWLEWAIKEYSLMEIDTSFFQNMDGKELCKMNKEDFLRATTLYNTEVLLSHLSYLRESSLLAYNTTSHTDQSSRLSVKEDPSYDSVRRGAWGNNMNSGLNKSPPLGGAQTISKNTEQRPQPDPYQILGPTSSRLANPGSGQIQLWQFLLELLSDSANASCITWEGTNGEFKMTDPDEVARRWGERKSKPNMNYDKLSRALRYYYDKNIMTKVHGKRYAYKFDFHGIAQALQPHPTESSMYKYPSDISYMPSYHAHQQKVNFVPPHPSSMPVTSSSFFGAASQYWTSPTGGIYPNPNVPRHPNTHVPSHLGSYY", "in_short": "(§1)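 Binding signal is defined as a hexamer's read frequency for one factor over its frequency for the tag-only sample. To obtain reads, GST-fused human transcription factors were expressed in yeast, captured on glutathione beads, barcoded with DNA and pooled with that sample. Pools met 200 nmole of a 16-mer random double-stranded DNA library in Tris/NaCl/DTT/glycerol buffer for 30 min at room temperature before washing, 0.1% formaldehyde crosslinking, proximity ligation (BsaI/T4 ligase, 1 h, 37 °C), PCR and Illumina NextSeq500 sequencing.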"}, "[2]": {"target": "T2, GABPA (Homo sapiens, UniProt Q06546 1-454)", "T2 sequence": "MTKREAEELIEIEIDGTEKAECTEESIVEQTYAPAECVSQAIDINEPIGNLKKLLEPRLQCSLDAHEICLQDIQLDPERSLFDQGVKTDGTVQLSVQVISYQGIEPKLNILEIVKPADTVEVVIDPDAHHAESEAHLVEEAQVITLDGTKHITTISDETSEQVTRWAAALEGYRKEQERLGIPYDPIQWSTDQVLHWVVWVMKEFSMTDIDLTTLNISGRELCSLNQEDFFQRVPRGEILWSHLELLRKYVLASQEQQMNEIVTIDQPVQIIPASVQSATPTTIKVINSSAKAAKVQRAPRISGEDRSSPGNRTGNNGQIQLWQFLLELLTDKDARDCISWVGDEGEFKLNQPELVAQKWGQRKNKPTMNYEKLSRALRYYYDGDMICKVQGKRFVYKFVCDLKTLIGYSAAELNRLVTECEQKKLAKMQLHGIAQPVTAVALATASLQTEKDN", "in_short": "as §1"}, "[3]": {"target": "T3, EHF (Homo sapiens, UniProt Q9NZC4 1-300)", "T3 sequence": "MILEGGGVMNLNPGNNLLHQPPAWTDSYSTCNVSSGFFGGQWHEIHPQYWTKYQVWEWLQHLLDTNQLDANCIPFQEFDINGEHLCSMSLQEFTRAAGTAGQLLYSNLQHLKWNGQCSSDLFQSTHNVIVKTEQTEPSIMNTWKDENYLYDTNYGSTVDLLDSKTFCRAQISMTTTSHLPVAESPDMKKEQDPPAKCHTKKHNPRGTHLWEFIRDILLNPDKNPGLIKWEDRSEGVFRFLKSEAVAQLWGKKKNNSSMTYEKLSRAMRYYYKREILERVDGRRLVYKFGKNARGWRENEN", "in_short": "as §1"}, "[4]": {"target": "T4, ELK3 (Homo sapiens, UniProt P41970 1-407)", "T4 sequence": "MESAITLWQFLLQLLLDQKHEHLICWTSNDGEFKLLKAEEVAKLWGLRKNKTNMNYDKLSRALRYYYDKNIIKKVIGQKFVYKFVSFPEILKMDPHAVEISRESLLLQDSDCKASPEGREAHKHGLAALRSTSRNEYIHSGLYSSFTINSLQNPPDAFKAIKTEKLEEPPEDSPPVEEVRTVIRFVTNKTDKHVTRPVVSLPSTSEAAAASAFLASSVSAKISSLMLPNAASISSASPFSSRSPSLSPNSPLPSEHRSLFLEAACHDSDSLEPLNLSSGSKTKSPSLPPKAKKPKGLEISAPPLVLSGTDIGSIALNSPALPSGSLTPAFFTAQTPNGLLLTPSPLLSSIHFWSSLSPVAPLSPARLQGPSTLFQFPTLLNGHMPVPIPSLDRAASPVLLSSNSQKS", "in_short": "as §1"}, "[5]": {"target": "ELF4 (Homo sapiens, UniProt Q99607 1-663)", "sequence (Q99607 whole entry)": "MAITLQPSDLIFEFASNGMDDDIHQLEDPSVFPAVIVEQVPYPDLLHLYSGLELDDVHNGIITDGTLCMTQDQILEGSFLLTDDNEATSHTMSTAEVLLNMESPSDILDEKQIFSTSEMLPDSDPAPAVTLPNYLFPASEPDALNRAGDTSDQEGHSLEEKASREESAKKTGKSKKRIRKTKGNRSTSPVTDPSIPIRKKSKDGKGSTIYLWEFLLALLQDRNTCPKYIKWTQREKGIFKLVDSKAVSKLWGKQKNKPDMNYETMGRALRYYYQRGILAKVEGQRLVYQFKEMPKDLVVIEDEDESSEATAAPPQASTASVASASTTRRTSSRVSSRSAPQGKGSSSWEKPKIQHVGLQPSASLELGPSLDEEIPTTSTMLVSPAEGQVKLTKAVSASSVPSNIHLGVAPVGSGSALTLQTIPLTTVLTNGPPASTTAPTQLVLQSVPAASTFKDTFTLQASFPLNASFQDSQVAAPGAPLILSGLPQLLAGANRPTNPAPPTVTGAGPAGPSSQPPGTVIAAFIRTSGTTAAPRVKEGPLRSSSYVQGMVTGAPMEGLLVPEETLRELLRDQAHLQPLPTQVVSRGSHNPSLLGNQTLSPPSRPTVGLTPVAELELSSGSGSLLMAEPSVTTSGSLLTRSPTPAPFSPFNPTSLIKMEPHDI", "in_short": "as §1"}, "[6]": {"target": "T5, ELF3 (Homo sapiens, UniProt P78545 1-371)", "T5 sequence": "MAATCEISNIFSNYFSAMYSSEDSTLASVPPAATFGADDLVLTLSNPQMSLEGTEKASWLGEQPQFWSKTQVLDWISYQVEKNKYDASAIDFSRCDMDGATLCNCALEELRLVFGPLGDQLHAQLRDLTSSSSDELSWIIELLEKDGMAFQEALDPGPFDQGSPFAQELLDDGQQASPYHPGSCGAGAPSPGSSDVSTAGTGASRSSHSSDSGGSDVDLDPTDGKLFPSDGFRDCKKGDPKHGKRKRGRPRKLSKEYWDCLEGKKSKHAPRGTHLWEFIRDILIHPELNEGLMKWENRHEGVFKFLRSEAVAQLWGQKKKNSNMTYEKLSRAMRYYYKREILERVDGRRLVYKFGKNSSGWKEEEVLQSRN", "in_short": "as §1"}, "[7]": {"target": "ETV1 (Homo sapiens, UniProt P50549 1-477)", "sequence (P50549 whole entry)": "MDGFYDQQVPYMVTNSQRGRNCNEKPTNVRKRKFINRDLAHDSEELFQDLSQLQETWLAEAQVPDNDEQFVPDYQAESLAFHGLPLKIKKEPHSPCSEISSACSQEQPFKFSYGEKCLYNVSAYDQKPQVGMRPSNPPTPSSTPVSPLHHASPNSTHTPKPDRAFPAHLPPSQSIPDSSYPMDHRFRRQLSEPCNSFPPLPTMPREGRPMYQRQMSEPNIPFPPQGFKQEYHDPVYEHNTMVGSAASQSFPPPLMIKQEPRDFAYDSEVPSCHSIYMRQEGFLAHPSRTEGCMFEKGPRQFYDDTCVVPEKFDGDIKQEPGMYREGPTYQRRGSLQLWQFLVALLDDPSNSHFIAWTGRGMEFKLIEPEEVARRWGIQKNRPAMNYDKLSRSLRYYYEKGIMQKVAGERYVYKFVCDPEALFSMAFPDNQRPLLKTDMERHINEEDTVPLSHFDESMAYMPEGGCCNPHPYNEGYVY", "in_short": "as §1"}, "[8]": {"target": "T6, ETV3L (Homo sapiens, UniProt Q6ZN32 1-361)", "T6 sequence": "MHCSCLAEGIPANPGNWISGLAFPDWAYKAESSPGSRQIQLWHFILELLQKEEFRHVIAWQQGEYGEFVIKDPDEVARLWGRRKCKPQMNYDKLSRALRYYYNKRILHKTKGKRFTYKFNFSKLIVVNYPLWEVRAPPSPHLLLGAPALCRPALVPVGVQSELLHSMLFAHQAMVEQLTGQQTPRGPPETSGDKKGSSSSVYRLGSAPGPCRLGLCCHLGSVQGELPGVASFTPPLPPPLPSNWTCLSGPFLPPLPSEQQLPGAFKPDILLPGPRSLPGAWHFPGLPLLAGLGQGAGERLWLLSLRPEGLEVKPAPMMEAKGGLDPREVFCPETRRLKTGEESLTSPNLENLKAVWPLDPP", "in_short": "as §1"}, "[9]": {"target": "T7, ETS2 (Homo sapiens, UniProt P15036 1-469)", "T7 sequence": "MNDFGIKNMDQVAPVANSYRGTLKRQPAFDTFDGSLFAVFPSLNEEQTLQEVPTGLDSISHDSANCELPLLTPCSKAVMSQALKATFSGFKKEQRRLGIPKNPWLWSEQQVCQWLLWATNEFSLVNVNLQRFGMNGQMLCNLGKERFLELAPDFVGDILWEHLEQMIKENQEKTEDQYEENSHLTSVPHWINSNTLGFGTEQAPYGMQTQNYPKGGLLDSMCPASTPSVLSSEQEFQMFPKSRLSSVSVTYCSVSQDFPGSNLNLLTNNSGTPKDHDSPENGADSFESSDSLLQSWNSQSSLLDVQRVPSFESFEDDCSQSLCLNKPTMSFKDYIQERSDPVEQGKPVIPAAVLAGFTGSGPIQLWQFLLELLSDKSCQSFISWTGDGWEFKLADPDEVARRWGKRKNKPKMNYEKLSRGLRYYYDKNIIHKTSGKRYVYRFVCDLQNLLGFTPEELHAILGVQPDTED", "in_short": "as §1"}, "[10]": {"target": "T8, SPDEF (Homo sapiens, UniProt O95238 1-335)", "T8 sequence": "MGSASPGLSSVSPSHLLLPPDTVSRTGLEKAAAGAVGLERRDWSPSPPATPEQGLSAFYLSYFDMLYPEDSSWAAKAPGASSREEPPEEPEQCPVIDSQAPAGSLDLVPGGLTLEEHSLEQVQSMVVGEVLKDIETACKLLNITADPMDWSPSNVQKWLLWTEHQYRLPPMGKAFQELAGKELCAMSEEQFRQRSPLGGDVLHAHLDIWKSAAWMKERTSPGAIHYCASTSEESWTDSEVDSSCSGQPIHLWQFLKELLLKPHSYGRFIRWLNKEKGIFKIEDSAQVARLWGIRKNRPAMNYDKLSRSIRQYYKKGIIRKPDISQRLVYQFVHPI", "in_short": "as §1"}, "[11]": {"target": "T9, ELF5 (Homo sapiens, UniProt Q9UKW6-2 1-255)", "T9 sequence": "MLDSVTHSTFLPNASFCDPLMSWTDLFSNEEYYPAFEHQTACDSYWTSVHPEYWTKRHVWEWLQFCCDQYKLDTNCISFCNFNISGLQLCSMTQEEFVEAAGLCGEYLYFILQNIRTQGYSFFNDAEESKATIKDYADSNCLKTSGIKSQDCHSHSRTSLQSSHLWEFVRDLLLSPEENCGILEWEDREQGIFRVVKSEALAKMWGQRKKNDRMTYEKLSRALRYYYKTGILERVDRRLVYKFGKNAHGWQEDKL", "in_short": "as §1"}, "[12]": {"target": "ETV6 (Homo sapiens, UniProt P41212 1-452)", "sequence (P41212 whole entry)": "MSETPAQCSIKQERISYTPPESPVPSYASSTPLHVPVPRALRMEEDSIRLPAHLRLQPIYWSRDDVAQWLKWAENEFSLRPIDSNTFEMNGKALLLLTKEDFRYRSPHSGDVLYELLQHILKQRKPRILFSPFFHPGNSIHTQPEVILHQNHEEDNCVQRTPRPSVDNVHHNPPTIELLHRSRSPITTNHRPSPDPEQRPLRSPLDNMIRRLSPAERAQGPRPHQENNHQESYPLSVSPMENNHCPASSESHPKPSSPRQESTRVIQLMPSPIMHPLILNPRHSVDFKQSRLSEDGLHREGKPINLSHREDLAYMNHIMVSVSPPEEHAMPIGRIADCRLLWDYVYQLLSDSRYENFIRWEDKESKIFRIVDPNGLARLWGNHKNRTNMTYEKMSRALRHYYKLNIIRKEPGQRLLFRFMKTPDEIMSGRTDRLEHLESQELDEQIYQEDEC", "in_short": "as §1"}},
  "data": [
    {"sequence": "GACGAC", "values": [
      {"measurement": "binding signal", "setting": "[1]", "result": "1.01 fold enrichment (6-mer frequency, TF over GST control)"},
      {"measurement": "binding signal", "setting": "[2]", "result": "1.05 fold enrichment (6-mer frequency, TF over GST control)"},
      {"measurement": "binding signal", "setting": "[3]", "result": "1.06 fold enrichment (6-mer frequency, TF over GST control)"},
      {"measurement": "binding signal", "setting": "[4]", "result": "1.03 fold enrichment (6-mer frequency, TF over GST control)"},
      {"measurement": "binding signal", "setting": "[5]", "result": "1.03 fold enrichment (6-mer frequency, TF over GST control)"},
      {"measurement": "binding signal", "setting": "[6]", "result": "1.06 fold enrichment (6-mer frequency, TF over GST control)"},
      {"measurement": "binding signal", "setting": "[7]", "result": "1.02 fold enrichment (6-mer frequency, TF over GST control)"},
      {"measurement": "binding signal", "setting": "[8]", "result": "1.03 fold enrichment (6-mer frequency, TF over GST control)"},
      {"measurement": "binding signal", "setting": "[9]", "result": "1.02 fold enrichment (6-mer frequency, TF over GST control)"},
      {"measurement": "binding signal", "setting": "[10]", "result": "1.04 fold enrichment (6-mer frequency, TF over GST control)"},
      {"measurement": "binding signal", "setting": "[11]", "result": "1.02 fold enrichment (6-mer frequency, TF over GST control)"},
      {"measurement": "binding signal", "setting": "[12]", "result": "1.08 fold enrichment (6-mer frequency, TF over GST control)"}
    ]}
  ]
}
